The list is not random: actives were taken first. Their share in the collection is about 14%.
MARV entry inh – inhibitors of Marburg virus binding or cell entry. 1.8% of 300,000 active. Marburg virus pseudotyped entry inhibition, cell reporter. Potency, µM (series often up to 37.8 µM), for the others: top-dose activity change, negative = inhibition, usual class: inhibitors; calls by dose curve; tested in HEK293 cells; further: potency means the concentration at half of the fitted maximal effect
HCMV inh – human cytomegalovirus inhibition; HFF cells, HCMV-luciferase reporter, 72 h; hits give low values; activity change, negative = inhibition, % at 57.5 µM; 4.5% of 410,000 active; in the data active means activity change below about -60%; inconclusive means no clear call, values can overlap the other calls; inactive means above about -39%
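Two compound doses tested in HFFs infected with HCMV-luciferase, MOI 1 PFU/cell, 72 h at 37C. Lysate luminescence read with OneGlo; data normalized against buffer-only and 10uM Salinomycin inhibitor controls.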
Pf growth 48h – P. falciparum growth inhibition at 48 hours (one generation). P. falciparum luciferase growth in erythrocytes, 48 h. AID 504832. Potency, µM (titrated, usually from 28.7 µM), inactives show at the top dose activity change, negative = inhibition, usual class: inhibitors. 5.9% of 310,000 active; further: potency means the concentration at half of the fitted maximal effect
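Luciferase-expressing P. falciparum in infected erythrocytes (2% hematocrit, 0.1% parasitemia final) in RPMI 1640/0.5% Albumax were exposed to compound for 48 hours at 37 C, 5% CO2; growth read as luminescence.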
HCV inh – HCV inhibition. Huh7.5.1 HCVcc-Cre infection, luciferase reporter, 44 h. 3.4% of 340,000 active. Potency, µM (top dose mostly 41.8 µM), without a hit: top-dose activity change, negative = inhibition, actives largely listed as inhibitors. AID 651820; further: potency means the concentration at half of the fitted maximal effect
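Whole-lifecycle infectious HCVcc-Cre system; cells 1,000/well, compound then virus (~0.5 moi) added 4 h after plating, 44 h culture. Luciferase read 15 sec following 15 min substrate incubation, room temp.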
Pf growth 96h – P. falciparum growth inhibition at 96 hours. P. falciparum luciferase reporter growth, 96 h. Potency, µM (titrated, usually from 28.7 µM), without a hit: at the top dose activity change, negative = inhibition, actives largely listed as inhibitors. 6.9% of 320,000 active. AID 504834; further: potency means the concentration at half of the fitted maximal effect
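Cell-based qHTS: luciferase-tagged P. falciparum in erythrocytes (2% hematocrit, 0.05% parasitemia final) incubated with compounds for 96 hours, 37 C, 5% CO2; luciferase detection reagent then added and luminescence measured.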
Lassa entry inh – inhibitors of Lassa virus binding or cell entry | Potency, µM (top dose mostly 37.9 µM), for inactives: at the top dose activity change, negative = inhibition, most hits filed as inhibitors | 1.2% of 300,000 active | AID 540256 | Lassa virus pseudotype entry inhibition, cell reporter; calls by dose curve; tested in HEK293 cells; further: potency means the concentration at half of the fitted maximal effect; nearly all actives have a fitted effect of over 50% in size
* marks the source's active call; other numbers are inactive results; [ ] = remark or other dose. Unless noted, the call rests on the fitted dose curve; in most records, active means well fitted inhibition curve with a large enough effect; inconclusive means small, poorly fitted or top-dose-only effect, or another doubt; inactive means no such curve, though single readings can be large or run the other way. On the % scale 0 is the no-effect control and ±100 the full control effect.

CC(NC(=O)COC(=O)c1ccc2c(=O)n3c(nc2c1)CCCCC3)c1ccccc1 (stereo unspecified) was read as HCMV inh -22.0, Pf growth 48h inconclusive, HCV inh 14.0% and Pf growth 96h -20.7%.
For COc1ccc(O)cc1 the results were HCMV inh 14.0, Pf growth 48h -7.0%, HCV inh 0.794µM* and Pf growth 96h inconclusive.
COc1ccccc1Nc1nc(NCCC(C)C)nc(N)c1[N+](=O)[O-] was read as HCMV inh inconclusive, Pf growth 48h 3.7µM*, HCV inh 12.6µM* and Pf growth 96h inconclusive.
CCOC(=O)c1cc(-c2ccc3c(c2)OCCO3)nc2c1c(C)nn2CCC#N was read as MARV entry inh inconclusive, HCMV inh -39.0, Pf growth 48h 9.28µM*, HCV inh inconclusive and Lassa entry inh inconclusive.
For COc1ccc(OC)c(CN2CCSCC2)c1 the results were MARV entry inh inconclusive, HCMV inh -8.6, Pf growth 48h inconclusive, HCV inh 5.1%, Pf growth 96h -2.3% and Lassa entry inh -0.4%.
Screening CC1CCN(c2ccc(NC(=O)c3ccc(Br)o3)cc2)CC1 returned MARV entry inh inconclusive, HCMV inh 58.0, Pf growth 48h -7.4%, HCV inh 0.2%, Pf growth 96h inconclusive and Lassa entry inh 10µM*.
For Cc1cc(O)c(C(=O)/C=C/c2ccccc2Br)c(=O)o1 the results were MARV entry inh 13.7%[46.1 µM], HCMV inh -87.3*, Pf growth 48h inconclusive, HCV inh -16.2%, Pf growth 96h -15.6% and Lassa entry inh inconclusive.
`Cc1ccc(-n2c(=O)c3cccnc3n2CC(=O)Nc2ccc(Br)cc2)cc1C` gave MARV entry inh 0.5%[46.1 µM], HCMV inh 18.2 and Lassa entry inh 12.1%[46.1 µM].
`Nc1nc(N)c2[nH]c(=S)[nH]c2n1` gave MARV entry inh 8.8%[46.1 µM], HCMV inh -14.7, HCV inh 1.5% and Lassa entry inh 4.8%[46.1 µM].
CC1Cc2nc(SCC(=O)c3ccccc3)n(Cc3ccccc3)c(=O)c2S1 (stereo unspecified) was read as HCMV inh -9.7, Pf growth 48h inconclusive, HCV inh 11.2µM* and Pf growth 96h inconclusive.
For CCCNC(=O)c1nnc2n1CCN(C(=O)CCc1ccccc1)C2 the results were HCMV inh -9.9.
Screening CC1(C)C(=O)Nc2ccccc2N1C(=O)Cn1ncc(Cl)c(Cl)c1=O returned HCMV inh 11.7, Pf growth 48h inconclusive, HCV inh inconclusive and Pf growth 96h -0.8%.
`COc1ccc2c(c1)-c1c(sn(-c3ccccc3)c1=S)C(C)(C)N2` gave MARV entry inh -12.1%, HCMV inh inconclusive, Pf growth 48h inconclusive, HCV inh inconclusive, Pf growth 96h -3.1% and Lassa entry inh -16.4%.
Cc1nn(Cc2ccc(C(=O)NC(C)(C)C)o2)c(C)c1Br was read as MARV entry inh inconclusive, HCMV inh -79.8*, Pf growth 48h inconclusive, HCV inh inconclusive, Pf growth 96h -12.7% and Lassa entry inh -9.4%.
O=C1Nc2ccccc2-c2nnnn2C1N1CCC(Cc2ccccc2)CC1 (stereo unspecified) was read as HCMV inh 7.1.
For CCCCN(CCCNC(=O)c1cc(Nc2ccc(OC)c(OC)c2)nc2ccccc12)Cc1ccccc1 the results were MARV entry inh inconclusive, HCMV inh -18.3 and Lassa entry inh inconclusive.
`N#Cc1ccc(CSc2nnc(-c3ccc(Br)cc3)o2)cc1` gave MARV entry inh -1.7%[46.1 µM], HCMV inh 4.3 and Lassa entry inh 19.5%[46.1 µM].
Screening Cc1sc2ncnc(N3CCOCC3)c2c1C returned MARV entry inh 6.6%, HCMV inh -66.0*, Pf growth 48h 6.9%, HCV inh -16.5% and Lassa entry inh 2.3%.
COc1ccc(N(C(=O)CSCC(=O)Nc2cc(C)on2)C(C(=O)NC2CCCCC2)c2ccc(O)c(O)c2)cc1 (stereo unspecified) was read as MARV entry inh inconclusive, HCMV inh -28.4, Pf growth 48h -4.3%, HCV inh 1.7%, Pf growth 96h 2.62µM* and Lassa entry inh 0.8%.
For c1nc(NCCN2CCOCC2)c2sc3nc(N4CCOCC4)c4c(c3c2n1)CCC4 the results were MARV entry inh inconclusive, HCMV inh -6.6, Pf growth 48h 7.38µM*, HCV inh 1.4% and Lassa entry inh -10.1%.
For Cc1c(C(=O)N2CCN(c3ccc(F)cc3)CC2)sc2ncnc(N3CCN(c4ccccn4)CC3)c12 the results were MARV entry inh inconclusive, HCMV inh -80.7*, Pf growth 48h 10.4µM*, HCV inh inconclusive, Pf growth 96h 11.8% and Lassa entry inh inconclusive.
COc1cc(OC)c(C(=O)NCc2cccnc2)cc1OC was read as MARV entry inh -6.3%, HCMV inh 2.2, Pf growth 48h 9.8%, HCV inh 31.5%, Pf growth 96h -15.1% and Lassa entry inh 29.3%.
COc1ccc(-c2oc(=O)c3cc(OC)c(OC)cc3c2C#CCCO)cc1 was read as HCMV inh -18.2 and HCV inh 3.16µM*.
For Cc1cc(Cl)ccc1OCC(=O)OCC(=O)c1c(N)n(C)c(=O)n(C)c1=O the results were HCMV inh 37.1, Pf growth 48h 6.2%, HCV inh 8.6% and Pf growth 96h 43.2%.
Screening O=S(=O)(c1ccccc1)N1CCN(c2ncnc3sc(-c4ccccc4)cc23)CC1 returned MARV entry inh inconclusive, HCMV inh -14.6, Pf growth 48h 11.1%, HCV inh 9.0%, Pf growth 96h inconclusive and Lassa entry inh 5.7%.
`OCC1(Cc2cccc(C(F)(F)F)c2)CCN(Cc2cc(F)cc(F)c2)CC1` gave MARV entry inh inconclusive, HCMV inh -62.0*, Pf growth 48h inconclusive, HCV inh inconclusive, Pf growth 96h inconclusive and Lassa entry inh inconclusive.
`CC1CN(C(=O)COC(=O)c2ccc(N)c([N+](=O)[O-])c2)CC(C)O1` (stereo unspecified) gave MARV entry inh 2.6%, HCMV inh 18.8, Pf growth 48h 29.4%, HCV inh 8.9%, Pf growth 96h 20.5% and Lassa entry inh -0.8%.
Screening Cc1nc(N2CCN(c3ccccn3)CC2)c2c(C)c(C(=O)N3CCN(c4ccc(F)cc4)CC3)sc2n1 returned MARV entry inh inconclusive, HCMV inh -25.6, Pf growth 48h 4.65µM*, HCV inh inconclusive, Pf growth 96h 0.8% and Lassa entry inh inconclusive.
Screening O=C1/C(=C/c2ccccc2)CCC1C1CCCC1 (stereo unspecified) returned MARV entry inh inconclusive, HCMV inh -33.6, Pf growth 48h 41.7%, HCV inh 6.0%, Pf growth 96h 35.6% and Lassa entry inh inconclusive.
